Test [1] is described as follows: S16 Schwann cell viability assay (CellTiter-Glo assay) (AID 624031).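 Note: native untransfected S16 rat Schwann cells; cellular ATP luminescence as a viability measure; nearly all actives have a fitted effect of over 70% in size.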 Summed up:
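Cells were seeded at 500-750 per well in phenol red-free DMEM with 10% FBS and left overnight. Compounds or DMSO were pinned in, incubation ran 24 h at 37 °C/5% CO2, then CellTiter-Glo reagent was added and luminescence measured.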

The test system of test [2] is 3D7. Briefly: qHTS profiling for inhibitors of Plasmodium falciparum proliferation (AID 504749). Note: nearly all actives have a fitted effect of over 60% in size. Note: potency is the fitted concentration of half-maximal effect. The note with it: P. falciparum in erythrocytes, SYBR Green DNA, 72 h; series mostly up to 28.7 µM. Summed up: (§1)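 SYBR Green fluorescence of parasite DNA, read after lysis and overnight dark incubation, measured growth over 72 h in erythrocyte culture at 0.3% parasitemia and 2.5% hematocrit. Data normalised to DMSO and 0.29 uM artemisinin, with plate-drift correction.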

For test [3], the system named is 7G8. Described as above. The note with it: P. falciparum in erythrocytes, SYBR Green DNA, 72 h; series mostly up to 28.7 µM. Summed up: as §1
Test [4] concerns ATS95. The description is as above. The note with it: P. falciparum in erythrocytes, SYBR Green DNA, 72 h; series mostly up to 28.7 µM. The essentials:
as §1

Test [5] has as its system CP191. The description is as above. The note with it: P. falciparum in erythrocytes, SYBR Green DNA, 72 h; series mostly up to 28.7 µM. The essentials:
as §1

For test [6], the system named is CP215. Described as above. To be noted: P. falciparum in erythrocytes, SYBR Green DNA, 72 h; series mostly up to 28.7 µM. Summed up: as §1
In test [7] the test system is CP247. Described as above. The note with it: P. falciparum in erythrocytes, SYBR Green DNA, 72 h; series mostly up to 28.7 µM. Summed up:
as §1

The test system of test [8] is CP260. Described as above. To be noted: P. falciparum in erythrocytes, SYBR Green DNA, 72 h; series mostly up to 28.7 µM. Summed up:
as §1

Test [9] deals with CP266. The test is described as above. The note with it: P. falciparum in erythrocytes, SYBR Green DNA, 72 h; series mostly up to 28.7 µM. The essentials:
as §1

Test [10] relates to CP291. Described as above. The note with it: P. falciparum in erythrocytes, SYBR Green DNA, 72 h; series mostly up to 28.7 µM. The essentials:
as §1

Test [11] has as its system CP335. Described as above. The note with it: P. falciparum in erythrocytes, SYBR Green DNA, 72 h; series mostly up to 28.7 µM. Summed up:
as §1

Test [12] concerns DIV17. The description is as above. To be noted: P. falciparum in erythrocytes, SYBR Green DNA, 72 h; series mostly up to 28.7 µM. Summed up: as §1
Test [13] deals with DIV30. The test is described as above. The note with it: P. falciparum in erythrocytes, SYBR Green DNA, 72 h; series mostly up to 28.7 µM. The essentials:
as §1

Test [14] relates to P93_24. Described as above. The note with it: P. falciparum in erythrocytes, SYBR Green DNA, 72 h; series mostly up to 28.7 µM. The essentials:
as §1

Test [15] deals with P94_40. The description is as above. The note with it: P. falciparum in erythrocytes, SYBR Green DNA, 72 h; series mostly up to 28.7 µM. The essentials:
as §1

Test [16] relates to PAD. The description is as above. To be noted: P. falciparum in erythrocytes, SYBR Green DNA, 72 h; series mostly up to 28.7 µM. Summed up:
as §1

In test [17] the test system is PC26. Described as above. The note with it: P. falciparum in erythrocytes, SYBR Green DNA, 72 h; series mostly up to 28.7 µM. The essentials: as §1
Test [18] concerns SC27B. The test is described as above. The note with it: P. falciparum in erythrocytes, SYBR Green DNA, 72 h; series mostly up to 28.7 µM. The essentials:
as §1

Test [19] relates to TAB113. Described as above. The note with it: P. falciparum in erythrocytes, SYBR Green DNA, 72 h; series mostly up to 28.7 µM. The essentials:
as §1

For test [20], the system named is TAB165. The test is described as above. The note with it: P. falciparum in erythrocytes, SYBR Green DNA, 72 h; series mostly up to 28.7 µM. The essentials:
as §1

Records with an inconclusive call do not appear. Activity calls are given as the source filed them. Calls come from the whole dose curve; as a rule, active = well fitted curve in the direction sought with a large enough effect; inconclusive = small, poorly fitted or top-dose-only effect, or another doubt; inactive = no such curve, though single readings can be large; an effect the other way counts as inactive or inconclusive.

Drawing on PubChem BioAssay (NCATS), this text covers Potency for twelve molecules.

On to `C[C@@H]1CCN(C(=O)[C@H](CCCNC(=N)N)NS(=O)(=O)c2cccc3c2NC[C@H](C)C3)[C@@H](C(=O)O)C1`, for which the Potency entry in test [1], in [2], in test [3], in [4], in test [5] and in test [6] was “inactive” in each case. Further, the Potency entry in test [7], in test [8], in test [9], in [10], in test [11] and in [12] was “inactive” each time. Also, the Potency entry in test [13], in [14], in [15], in test [16], in test [17] and in test [18] was “inactive” each time. For the same molecule, the Potency result in [19] and in [20] was “inactive” in each case.
For the molecule `C=C1NC(=O)c2cc(CN(C)c3ccc(C(=O)N[C@@H](CCC(=O)O)C(=O)O)s3)ccc2N1`, the Potency result in [1], in [2], in [3], in test [4], in test [5] and in [6] was “inactive” throughout. In addition, the Potency result in [7], in test [8], in test [9], in test [11], in test [12] and in [13] was “inactive” throughout. Also, the Potency entry in test [15], in test [18], in [19] and in test [20] was “inactive” in each case.
For the molecule `CCC(=O)O[C@]1(C(=O)CCl)[C@@H](C)CC2C3C[C@H](F)C4=CC(=O)C=CC4(C)[C@@]3(F)C(O)CC21C` (some centres undefined), the Potency is 11.2 µM (active) in [2]; 1.58 µM (active) in [3]; 6.31 µM (active) in test [4]; 7.94 µM (active) in [5]; 10.7 µM (active) in [6]; 12.6 µM (active) in [7]. Further, the Potency in test [8] was 11.2 µM (active); in test [10] it was 13.5 µM (active); in [11], 10.7 µM (active); in test [12] it was 4.26 µM (active); in [13], 12 µM (active); in test [14], 10 µM (active). The Potency in test [15] was 8.91 µM (active); in test [16], 3.98 µM (active); in test [17], 12 µM (active); in test [18], 7.94 µM (active); in test [19], 8.91 µM (active); in test [20] it was 10 µM (active).
Consider `N#C/C(=C1/SCC(c2ccccc2Cl)S1)n1ccnc1` (centres undefined), for which the Potency result in test [1], in [2], in test [5], in [7], in test [8] and in test [10] was “inactive” throughout. Moreover, the Potency entry in test [11], in test [12], in [13], in test [15] and in test [19] was “inactive” each time. The Potency is 10 µM (active) in test [3] and 12.6 µM (active) in test [20].
With `CCOC(=O)C(CCc1ccccc1)NC(C)C(=O)N1Cc2cc(OC)c(OC)cc2CC1C(=O)O` (centres undefined), the Potency result in test [1], in test [2], in test [5], in [6], in [8] and in [9] was “inactive” in each case. Also, the Potency result in test [10] and in test [19] was “inactive” throughout. Moreover, the Potency in test [3] was 8.91 µM (active); in test [12] it was 5.36 µM (active); in test [13], 7.57 µM (active); in test [14], 5.01 µM (active); in test [16], 4.47 µM (active); in [17], 6.75 µM (active). In addition, the Potency in test [18] and in [20] was 7.08 µM (active) each time.
For the molecule `O=C(O)Cc1sc(-c2ccc(Cl)cc2)nc1-c1ccccc1`, the Potency result in [1], in test [2], in test [3], in test [4], in test [5] and in test [7] was “inactive” each time. The Potency entry in [8], in test [9], in test [10], in test [11], in test [12] and in test [13] was “inactive” in each case. For the same molecule, the Potency entry in test [14], in test [15], in test [16], in [17], in test [18] and in test [19] was “inactive” throughout. Besides, in test [20], the Potency result is “inactive”.
For `C[C@]12CC[C@@H]3c4ccc(O)cc4C[C@@H](CCCCCCCCCS(=O)CCCC(F)(F)C(F)(F)F)C3[C@@H]1CC[C@@H]2O` (some centres undefined), the Potency entry in test [1] and in [9] was “inactive” throughout. Also, the Potency in [2] was 10 µM (active); in [3] it was 1.78 µM (active); in [4], 8.91 µM (active); in [5], 7.94 µM (active); in [8] it was 8.91 µM (active); in test [10], 12 µM (active). Moreover, the Potency is 13.5 µM (active) in test [11]; 4.78 µM (active) in test [12]; 3.79 µM (active) in [13]; 2.24 µM (active) in [14]; 5.62 µM (active) in test [15]; 3.98 µM (active) in [16]. In addition, the Potency is 3.38 µM (active) in test [17], 2.82 µM (active) in test [18], 4.47 µM (active) in test [19] and 2.24 µM (active) in [20].
With `CC(=O)C1(O)Cc2c(O)c3c(c(O)c2C(OC2CC(N)C(O)C(C)O2)C1)C(=O)c1c(O)cccc1C3=O` (centres undefined), the Potency in test [2] is 3.16 µM (active); in test [3] it was 0.708 µM (active); in test [4], 6.31 µM (active); in [5], 5.01 µM (active); in test [7], 5.01 µM (active); in [8], 3.98 µM (active). In addition, the Potency in test [9] was 15.1 µM (active); in test [11], 5.36 µM (active); in test [12], 5.36 µM (active); in test [14] it was 6.31 µM (active); in test [15], 5.01 µM (active); in test [16], 10 µM (active). In addition, the Potency in test [17] is 5.36 µM (active); in test [18] it was 4.47 µM (active); in [19], 6.31 µM (active); in test [20], 4.47 µM (active).
As for `C[C@]12C=CC(=O)N[C@@H]1CC[C@@H]1C2CC[C@]2(C)C(C(=O)Nc3cc(C(F)(F)F)ccc3C(F)(F)F)CC[C@@H]12` (some centres undefined), the Potency in test [2] was 5.62 µM (active); in [3], 2 µM (active); in [8], 5.01 µM (active); in [11], 3.79 µM (active). For the same molecule, the Potency result in test [5], in test [7], in test [9], in test [13], in test [14] and in test [15] was “inactive” each time. The Potency entry in test [16], in [17], in [18] and in test [19] was “inactive” throughout.
Take `CC(C)C(=O)OCC(=O)[C@@]12OC(C3CCCCC3)O[C@@H]1CC1C3CCC4=CC(=O)C=C[C@]4(C)C3[C@@H](O)C[C@@]12C` (some centres undefined): the Potency in [2] is 1 µM (active); in [3], 0.447 µM (active); in [4], 0.708 µM (active); in test [5], 0.708 µM (active); in test [7], 1 µM (active); in [8] it was 0.708 µM (active). In addition, the Potency in [9] was 1.35 µM (active); in test [11] it was 0.601 µM (active); in test [12], 1.35 µM (active); in test [14], 0.891 µM (active); in test [15], 0.891 µM (active); in [16], 1 µM (active). The Potency in test [18] is 1.26 µM (active); in test [19], 1.12 µM (active); in [20], 0.891 µM (active).
As for `CC1(C)CC1C(=O)N/C(=C/CCCCSCC(N)C(=O)O)C(=O)O` (centres undefined), the Potency entry in [1], in test [2], in test [3], in test [4], in test [5] and in test [6] was “inactive” each time. Further, the Potency result in [7], in test [9], in [10], in test [11], in [12] and in [13] was “inactive” in each case. Also, the Potency result in [14], in test [15], in test [16], in test [17], in [18] and in test [19] was “inactive” throughout. For the same molecule, the Potency entry in [20] is “inactive”.
In the case of `CCC(C(=O)C(C)C(O)C(C)CCc1ccc(C)c(O)c1C(=O)O)C1OC(CC)(C2CC[C@@](O)(CC)C(C)O2)CC1C` (some centres undefined), in test [1], the Potency entry is “inactive”. The Potency in test [2] was 0.447 µM (active); in [3], 0.501 µM (active); in test [4] it was 0.891 µM (active); in test [5] it was 0.708 µM (active); in test [6], 0.849 µM (active); in [7], 0.794 µM (active). Further, the Potency in [8] is 0.631 µM (active); in [9] it was 1.35 µM (active); in test [10] it was 0.478 µM (active); in test [11] it was 0.426 µM (active); in test [12], 0.849 µM (active); in test [13], 0.601 µM (active). In addition, the Potency in [14] was 0.794 µM (active); in test [15], 0.316 µM (active); in [16], 1.26 µM (active); in [17], 0.849 µM (active); in test [18] it was 0.447 µM (active); in test [19], 0.891 µM (active). For the same molecule, the Potency in [20] is 0.355 µM (active).
